Whole data set: some 4,500 sequences, median “median log2 fold change of GCK-ALFA target abundance (FLAG IP / Myc IP barcode read proportion)” near 0.078, cut for the lowest 2% near -0.6. Only a selection was taken, and the lowest values are over-represented in it overall.
B1: GBRAP_160_4221 (protein)
chain: SETIERIVKIFRENFEEAVELIEGESLEEQKVILDVAVGEVILEVSSDENVTDEMEEVVEKKAEEAAEELLKLKNASREEKLKLIEEKAKELKKELEKLA
B2: GBRAP_160_4219 (protein)
chain: METIERIVEIFRENFLEALELIEGESEEERKVILDVAVGEIILEVDSDENVTDEMEEVVDEKARELAEELLKLKNASEEEKRALIEEKAEELREELEKLA
B3: GBRAP_166_4915 (protein)
chain: SMEELLEEAKRRIEELVKKIPKTDREKQVELAIEIAEVLEELEKAGASEEELDELWRHLAEALKEAGLDVERLMAVVAAAAGLDEEEMERVDEIVEEVLA
B4: GBRAP_52_6254 (protein)
chain: MRARLRADAREIVALVAAGREEEARALARDIAENYNEEELRLFVDEMAALAREARPEELDTVWRAAELMAEELEAAGKPEILVDDLLARVAAAAVEVLAR
B5: GBRAP_52_6083 (protein)
chain: MEKEIEETANKIYEAIKAGDKEKALELIKEAIKKFSPEEIKEMLKLTAEKVASLGDEKHELFVDILTEAEDLMIEAGISEEEALLIVGDAEAALAKAVAA
B6: GBRAP_52_6085 (protein)
chain: MEEEIEERAEEIYEAIKAGDKEKALALIKKAIKEFSAEEIKRMLELTAKRVASLGDDAHELFVDILGEAEDLLIEAGISEEEALAIVGAAEAALARAVAA
B7: GBRAP_52_6084 (protein)
chain: MKEKIEKTAKEIYEAIKAGDKEKALELIKKAVEEFSKEEIKEMLELTAKRVASLGDDAHELFVDILDEAEDILIEAGISEDDALLIVGSAEAALAKAVAA
B8: GBRAP_160_4760 (protein)
chain: KEKLKKLKEEVEEIFKEHLEMLKEVKPEEAPTVVRGAMGEVIMEVMSSEAASDELEEKIGEIADEAEEEAEANKDAPVEFHIKILEEARKKILSLIEEEI
B9: GBRAP_125_2982 (protein)
chain: PTEQELEDLRRFARALGLDEEEAEEAAELARAHSLRGTVYAILAALGEEEAADLVEKLTEEEVARVLRRVAAYLEAHPDATPEEVVALFRELAEEELAKR
B10: GBRAP_139_3718 (protein)
chain: SAAEEKIEKAKEIVEKYKDDLEKLAKELAKLISEVDGETALEIVRAAAEELKDWSWEEWEEFIELLEKELKELGFDEDDVLAIKGEFEAVMAKHLMAKEA
B11: GBRAP_117_2578 (protein)
chain: MEEREEVKRRLRETVREAGKRLEESKSLSPEERRKVEEEVRERIAEAVREALEVLSREEVLDIVEEELLEFDAETYFKIMSFVEEAIEEIREEEEREREE
B12: GBRAP_11_2868 (protein)
chain: KKEKLEELAKLVKEAIEKLEKLLKEGVDNEELRKEIKKLLKEALKLAEKYASPAVAELLKIALEDLEKAEEDPENAKEYVERALAALRVAHGDLLLEIDE
B13: GBRAP_172_4999 (protein)
chain: GTTLLKLNLLGLSKEEAVETAVKAVKETIEKTGNNLVVAVIADDEETVEAVEKAIKKVAKEKGVKVEVVGEAYRSEEDERRVLAAAEAEKINLEYEEEEK
B14: GBRAP_11_2687 (protein)
chain: KKEKLEEGAKLAEELAKLIEELLKEGVDNEKLLKELEKKLKELEKLTKEYADKASQKLTEDIKETWEEMLKDPEKAEEYAKEMLAGARVLAGDYLLEIEE
B15: GBRAP_160_4407 (protein)
chain: SEALKETAERILEAVKDELDLLLELGKIDPKAAAGLLEGTVLLEMFEDDSLTEEQEEKLEELAERLAERLEKLLKEEGEMTEEIRKELLEEAKRGLEEII
B16: GBRAP_160_4408 (protein)
chain: SEELEETAERILEAVEDELELLLELGEVDPEAAAGLLEGTILLEAFEDDSLTEEQEEEIEELAEELAERLERLLKEEGRMTEEIVEELLEEAEEGLEEII
B17: GBRAP_160_4409 (protein)
chain: SEELKKTAERILEAVKEELELLLELGEIDPEAAAGLLEGTILLEVFEDDSLTEEQEEKLEELAEELAEELRKRLEEEGKMTEEIKEELLKLAKEGLEKII
B18: GBRAP_14_3807 (protein)
chain: MEEKKKAITDNTDELKEIVTEILKDAPQEVRDAVLAAIEDFRKTVIENNLNPDEIAELGDELVKKVEEITKDLPADVRARVLAAVRVHTGEIILEVEELE
B19: GBRAP_95_7033 (protein)
chain: EDDKLALESAIEVAVAAAELGDDDAAARALREALELLKKAGKVELDEELLKEAIDVIERVGVKKLPREDVLELLELLLEAAETEEVKELAEKAIERVKKR

Biological target: GABARAP, O95166
Sequence (O95166 whole entry, the tested form may be a part): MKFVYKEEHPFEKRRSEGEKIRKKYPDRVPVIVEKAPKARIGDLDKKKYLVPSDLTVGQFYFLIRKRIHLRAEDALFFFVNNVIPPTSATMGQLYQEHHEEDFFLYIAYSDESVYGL
Experiment: median log2 fold change of GCK-ALFA target abundance (FLAG IP / Myc IP barcode read proportion) (log2 ratio); each designed protein is fused to an ALFA-tag nanobody in HEK293 cells to bring the named protein to FLAG-tagged glucokinase (GCK); Myc marks an untargeted standard; higher = target protein stabilised (more abundant)
Conditions: target protein: 3xFLAG-MCP-GCK-ALFA reporter; HEK293 landing pad (RPLP)
Method: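 LABEL-seq trans screen in HEK293 landing-pad cells. Each de novo designed 100-aa effector handle, binding the indicated effector (E3 ligase, DUB or autophagy protein), is fused to a constant NbALFA target handle and induced with 2 ug/mL doxycycline. A FLAG-MCP-GCK-ALFA target and a Myc-MCP standard reporter were transfected, and after 48 h circRNA barcodes were recovered by anti-FLAG and anti-Myc IP and sequenced. The value is the median across barcodes (at least 3 per design) of log2(FLAG/Myc read-proportion ratio), with the two transfection replicates pooled. Negative values mean degradation and positive values mean stabilisation of the target.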

Going from B1 to B2, the “median log2 fold change” value rises from -0.86 to -0.349.

Compared with B3, B4 is lower in “median log2 fold change” value: 0.0994 for the first, -0.285 for the second.

B5 and B6 are within 0.2 log units of each other in “median log2 fold change” value: -0.22 for the first, -0.146 for the second.

First: B7
Second: B8
The “median log2 fold change” value of the first is lower: -0.732 for the first, -0.185 for the second.

Compared with B9, B10 is higher in “median log2 fold change” value: -0.551 for the first, 0.0839 for the second.

Going from B11 to B12, the “median log2 fold change” value falls from 0.274 to 0.0406.

B13 and B14 are within 0.2 log units of each other in “median log2 fold change” value: 0.15 for the first, 0.232 for the second.

Going from B15 to B16, the “median log2 fold change” value falls from -0.289 to -0.872.

First: B17
Second: B18
The “median log2 fold change” value of the first is lower: -0.32 for the first, 0.206 for the second.

B19 was tested, and the “median log2 fold change” value was 0.148.

— the supplement of paper PMC12632987
